From PubChem BioAssay AID1531 (NMMLSC, 2009) come the findings set out here.

Structures are written as SMILES. “And” between values parts separate entries of the source, which are not always exact repeats. Identical values can stand only once. In all, about 290,000 compounds went through this assay and about 3,300 (1.1%) were called active. The sample as a whole holds a higher share of actives than the screen did. A number with no mark means an inactive call. Rule as the data show it: active = binding response below about 67% or above about 130%; inconclusive = no clear call, values can overlap the other calls; inactive = in between.

The target of the assay is Mitogen-activated protein kinase kinase kinase 2 (Homo sapiens) (UniProt Q9Y2U5). The assay can be described thus: wildtype MEKK2 PB1-MEK5 interaction, increase or decrease – biochemical, multiplex bead flow cytometry, Alexa488-MEK5, primary screen (AID 1531). Particulars: Alexa488-MEK5 binding to MEKK2 WT, at 10 µM, actives lie on both sides. (In general: A flow cytometer gives signals particle by particle.)
Take `COc1ccccc1NC(=S)N1CCN(C(c2ccccc2)c2ccccc2)CC1`: the binding response (% of control) is 98%. On to `COc1cccc(Nc2ncccc2C(=O)O)c1`, for which the binding response (% of control) was 4% [inhibitor] (active). Consider `O=C(OCC1O[C@@H](OC(=O)c2cc(O)c(O)c(O)c2)[C@@H](OC(=O)c2cc(O)c(O)c(O)c2)[C@@H](OC(=O)c2cc(O)c(O)c(O)c2)[C@@H]1OC(=O)c1cc(O)c(O)c(O)c1)c1cc(O)c(O)c(O)c1` (some centres not stated), for which the binding response (% of control) is 62% [inhibitor] (active). With `CCCCC1(C(=O)OCC)NC(c2ccc(O)cc2)C2C(=O)N(c3ccccc3)C(=O)C21` (configuration not stated), the binding response (% of control) is 99%. Then `CCOCCCn1c(SCC(=O)Nc2cc(OC)ccc2OC)nc2ccccc2c1=O`, with 105%; and `CC(C)(C)c1ccccc1NC(=O)CN1C(=O)NC2(CCCC2)C1=O`, with 100%. Then `O=C(CN1CCN(c2ccccn2)CC1)Nc1ccc(Br)cc1`, with 109%. For the compound `Cc1nc2nc[nH]n2c(=O)c1C/C=C/c1ccccc1`, the binding response (% of control) is 83%. Regarding `CC(=O)N1c2ccc(S(=O)(=O)N3CCC(C(=O)N4CCN(c5ccccc5)CC4)CC3)cc2CC1C` (configuration not stated), the binding response (% of control) is 102%. As to `CCS(=O)(=O)C1=NSC2=NC(=O)/C(=C\c3cc(C)n(-c4cccc(OC)c4)c3C)C(=N)N21`, the binding response (% of control) is 98%. Turning to `CCN1/C(=C/C(=S)Nc2ccccc2)Sc2ccccc21`, the binding response (% of control) is 87%. `COc1ccc2nc(C)cc(Nc3cccc(C(=O)O)c3)c2c1`: the binding response (% of control) was 110%.

With `CC(C)c1ccc(C(=O)NCCCc2ccccc2)cc1`, the binding response (% of control) was 2% [inhibitor] (active). On to `CCOC(=O)Cc1csc(NC(=O)CSc2ccc(Br)cc2)n1`, for which the binding response (% of control) is 109%. For `O=C1N[C@H](Cc2ccccc2)C(=O)N[C@H]1Cc1cn(S(=O)(=O)c2ccccc2)c2ccccc12`, the binding response (% of control) is 102%. Turning to `COc1ccc(C(=O)Nc2ccnn2C2CCN(Cc3ccncc3)CC2)cc1`, the binding response (% of control) is 101%. Then `CC(C)(C)NC(=O)NC(=O)COC(=O)C1c2ccccc2Oc2ccccc21`, with 100%; and `CC1(C)C2CC[C@]3(C)C(CC=C4[C@@H]5C[C@@](C)(CO)CC[C@]5(C(=O)O)CC[C@]43C)[C@@]2(C)CC[C@@H]1O` (some centres not stated), with 105%; and `COCCNC(=S)Nc1cc(S(=O)(=O)N2CCOCC2)ccc1N1CCCCC1`, with 103%. `Cc1cc(=O)[nH]c(SCc2cc(Cl)ccc2OC(F)F)n1`: the binding response (% of control) was 106%. As for `CCc1ccc2nc(N(CCCN(C)C)C(=O)c3ccc4c(c3)OCCO4)sc2c1`, the binding response (% of control) is 116%.

On to `COC(=O)CN1C(=O)[C@H]2[C@@H](/C=C/c3ccccc3)N3C(=O)CN(Cc4ccccc4)C(=O)[C@@]3(Cc3ccccc3)[C@H]2C1=O`, for which the binding response (% of control) was 95%. Then `Cc1nn(CC(=O)NCCc2ccccc2)c(=O)c2cc3occc3n12`, with 111%; and `CN(Cc1ccccc1)CC(O)COc1ccc(CNCc2cc3ccccc3s2)cc1` (configuration not stated), with 138% (active); and `CN1CCN(c2ccc(NC(=O)c3ccccc3)cc2)CC1`, with 111%.

As for `CC1(c2nnc(-c3ccncc3)o2)CC(c2cccnc2)=NO1` (configuration not stated), the binding response (% of control) was 105%. As to `Cc1cccc(C(=O)N2CCN(S(=O)(=O)N3CCCCC3)CC2)c1`, the binding response (% of control) was 108%. As to `O=C(NCCCN1CCN(c2ccc(F)cc2)CC1)Nc1ccc([N+](=O)[O-])cc1`, the binding response (% of control) was 140% (active).

With `COc1ccc(CCNC(=O)c2cc3sccc3n2C)cc1OC`, the binding response (% of control) was 104%.

With `NS(=O)(=O)c1ccc(NC(=S)N2CCCC2)cc1`, the binding response (% of control) was 100%.

Turning to `COc1ccc(-c2csc3ncnc(N4CCN(S(=O)(=O)c5ccccc5C#N)CC4)c23)cc1`, the binding response (% of control) was 107%. Take `CC(=O)Nc1ccc(C(=O)Nc2nc(-c3cc(C)n(Cc4ccccc4)c3C)cs2)cc1`: the binding response (% of control) is 107%.

Regarding `O=C(NCC1CC1)c1onc(CSc2ccccc2)c1C(=O)NCC1CC1`, the binding response (% of control) is 95%. Take `Cc1cc(C)n(CCNS(=O)(=O)c2ccc(Cl)cc2)n1`: the binding response (% of control) was 103%. Then `CCCCN(CCCC)CCCNC(=O)CN1C(=O)COc2ccc(S(=O)(=O)N3CCC(C)CC3)cc21`, with 96%; and `Cc1ccc(-n2ncc3c2CC(C)(C)CC3NC(=O)Cc2c(C)noc2C)cc1` (configuration not stated), with 100%; and `COc1ccccc1OCCNCC(O)COc1cccc2[nH]c3ccccc3c12` (configuration not stated), with 166% (active) and 155% (active) and 213% (active). For the compound `COc1cccc(CNCCc2c[nH]c3ccccc23)c1OCc1ccccc1F`, the binding response (% of control) was 159% (active). Then `Cc1ccc(-c2nc(CSCC(=O)NC3CCN(Cc4ccccc4)CC3)c(C)o2)cc1`, with 107%; and `O=C(NCc1ccccc1Cl)C1CCN(c2ncnc3c2nc2n3CCCCC2)CC1`, with 102%; and `O=C1c2ccccc2S(=O)(=O)c2cc(N3CCN(c4ccccn4)CC3)ccc21`, with 97%.

For the compound `COCCCNC(=O)[C@H]1N2C(=O)c3ccccc3C2SC1(C)C` (some centres not stated), the binding response (% of control) is 103%. `COC(=O)C(C)n1cnc2c(nnn2-c2ccc(F)cc2)c1=O` (configuration not stated): the binding response (% of control) was 94%.

For the compound `CC1CN(C(=O)CCC(=O)NCCCN2CCC(Cc3ccccc3)CC2)c2cc(Cl)ccc2O1` (configuration not stated), the binding response (% of control) is 163% (active). As for `O=C(COc1ccc([N+](=O)[O-])cc1)Nc1ccc(N2CCCC2)cc1`, the binding response (% of control) is 103%. For the compound `Cc1ccc(N2C(=O)CC(N3CCSCC3)C2=O)c(C)c1` (configuration not stated), the binding response (% of control) was 62% [inhibitor] (active). The result for `CC(C)[C@H](NC(=O)N1CCn2c1nc1ccccc12)C(=O)NC1CC1` reads 101%; that for `Cc1cc(C)c(NC(=O)c2oc3ccccc3c2COc2ccccc2)c(C)c1`, 100%; that for `Cc1ccc(S(=O)(=O)NC2CCCCCC2)cc1C(N)=O`, 99%. On to `O=C(OCc1cc(Cl)ccc1OC(F)F)c1cccnc1`, for which the binding response (% of control) was 281% (active). The result for `Cn1c(SCC(=O)N2CCCC2)nnc1-c1ccc2c(c1)OCO2` reads 105%; that for `Cc1ccccc1NC(=O)NCC1CCN(Cc2cccc(Cl)c2)CC1`, 104%. Then `Cc1cccc(C)c1OCC(O)CN1CCCCC1` (configuration not stated), with 94%. Turning to `O=C(c1cccc([N+](=O)[O-])c1)N1CCN(C(=O)c2ccco2)CC1`, the binding response (% of control) was 99%. The result for `COc1ccc(N2CCN(CCNC(=O)Nc3cc(Cl)ccc3Cl)CC2)cc1` reads 113%; that for `O=C(Cc1csc(Nc2nc(=S)[nH]c3ccccc23)n1)NCCCN1CCN(c2cccc(Cl)c2)CC1`, 150% (active). On to `COc1ccc(C(=O)N2CCCCC2C(=O)Nc2ccc(-n3nc(C)cc3C)cc2)o1` (configuration not stated), for which the binding response (% of control) was 107%.
